The values below come from PubChem BioAssay (NCI).

Several values for one entry are separate records, joined by “and”; a condition that tells them apart may be missing. Identical values can stand only once. The panel holds about 79,000 compounds, 15% with a hit somewhere; the sample as a whole holds those more often. A number with no mark means an inactive call. Activity calls are given as the source filed them. Cut-off read from the data, not from the text of the source: active = growth inhibition above about 70%; inactive = the rest.

A short description of test [1]: NCI Yeast Anticancer Drug Screen. Data for the rad50 strain (AID 155).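 Note: 0% = growth of vehicle-only cultures of the same strain.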 The conditions noted are these: S. cerevisiae rad50 strain growth inhibition; at 50.0 µM; stronger effect = higher value. In short, it runs like this: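 Cells are treated with compound, grown, and their growth is then scored against vehicle-only cultures of the same repair-deficient yeast strain.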
Test [2] in a line: NCI Yeast Anticancer Drug Screen. Data for the mec2-1 strain (AID 157). The settings on record: S. cerevisiae mec2-1 strain, at 50.0 µM, stronger effect = higher value. In short, it runs like this:
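Mutant yeast (mec2-1) grown with compound; growth inhibition relative to vehicle control reported.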

Test [3] can be described thus: NCI Yeast Anticancer Drug Screen. Data for the sgs1 mgt1 strain (AID 161).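 Note: 0% = growth of cultures given vehicle only.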 The conditions noted are these: S. cerevisiae sgs1 mgt1 strain, at 50.0 µM, stronger effect = higher value. In short, it runs like this:
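Percent growth inhibition was derived by comparing compound-exposed mutant yeast with vehicle-exposed cultures. The strain carries alterations in DNA damage repair.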

The nature of test [4]: NCI Yeast Anticancer Drug Screen. Data for the cln2 rad14 strain (AID 165).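 Note: 0% = growth equal to vehicle treated cultures.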 The conditions noted are these: S. cerevisiae cln2 rad14 strain, at 50.0 µM, stronger effect = higher value. In short, it runs like this:
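Readout is yeast growth inhibition versus vehicle-treated controls, using a strain with cln2 and rad14 alterations exposed to compound.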

Test [5] in a line: NCI Yeast Anticancer Drug Screen. Data for the bub3 strain (AID 167). The settings on record: S. cerevisiae bub3 mutant strain, at 50.0 µM, stronger effect = higher value. The method, boiled down:
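Part of a panel of yeast mutants defective in DNA damage repair or cell cycle regulation. Each strain is grown with compound, and inhibition is calculated relative to solvent-treated cultures.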

A short description of test [6]: NCI Yeast Anticancer Drug Screen. Data for the mlh1 rad18 strain (AID 175). The settings on record: S. cerevisiae mlh1 rad18 strain growth inhibition; at 50.0 µM; stronger effect = higher value. The method, boiled down:
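Genetically defined yeast (DNA repair-deficient) exposed to compounds; growth inhibition determined relative to vehicle.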

As for `O=C(CP(=O)(O)O)NC(CC(=O)OCc1ccccc1)C(=O)OCc1ccccc1` (centres undefined), the growth inhibition is 12.8% and 33% in test [1]; 7.65% and -0.7% in test [2]; 16.9% and 20.3% in test [3]; 14.9% and 12.6% in test [4]; 2.05% and 1.2% in test [5]; -3.4% and 3.45% in test [6].

With `COP(=O)(OC)N1CCCCC1`, the growth inhibition in test [1] is 29%; in test [2] it was 20.4%; in test [3], 12.7%; in test [4], 12.4%; in test [5], 22%; in test [6] it was 27.6%.

Take `CN(C)c1ccc(/C=C/[N+](=O)[O-])cc1`: the growth inhibition was -3% in test [1]; -17.4% in test [2]; 12.4% in test [3]; -15.7% in test [4]; 0.6% in test [5]; -3.25% in test [6].

Regarding `CCCC(C)C1(C)C(=O)NC(=O)N(C)C1=O` (centres undefined), the growth inhibition is 4.35% in test [1]; 18.1% in test [2]; 0.15% in test [3]; 11.8% in test [4]; 1.05% in test [5]; -11.9% in test [6].

For the compound `CCOC(OCC)c1ccc(N(C)C)cc1.[C-]#[O+].[C-]#[O+].[C-]#[O+].[Cr]`, the growth inhibition in test [1] was -8.25%; in test [2] it was -30.2%; in test [3], 37.8%; in test [4], -4.5%; in test [5], -8.3%; in test [6], 4.6%.

Consider `Oc1ccc(C=NCC2CCCC[N-]2)c(O)c1.Oc1ccc(C=NCC2CCCC[N-]2)c(O)c1.[Ni+2]` (centres undefined), for which the growth inhibition was 7.3% in test [1]; 8% in test [2]; 6.55% in test [3]; 5.15% in test [4]; 11.2% in test [5]; -8.4% in test [6].

With `COc1ccc(N2CC=C(c3ccccc3)OP2(=O)N2CC2)cc1` (centres undefined), the growth inhibition in test [1] is -20.4%; in test [2], 25.9%; in test [3] it was 5.9%; in test [4] it was 18.2%; in test [5], 0.95%; in test [6], -7.7%.

For `O=Cc1cn(CCCCCCCCCCCCn2cc(C=O)c3ccccc32)c2ccccc12`, the growth inhibition in test [1] was -2.75%; in test [2], -10.8%; in test [3], 0.25%; in test [4], -5.55%; in test [5], 7.35%; in test [6] it was -12.8%.

Regarding `CN1CCC2CCCCN2CC1=O` (centres undefined), the growth inhibition in test [1] was -4.15%; in test [2], 0.45%; in test [3] it was -1%; in test [4], -4.35%; in test [5] it was -12%; in test [6] it was -4%.

Turning to `CCC[CH2][Sn]([CH2]CCC)([CH2]CCC)[CH2]CC(=O)OC`, the growth inhibition was 99.5% (active) in test [1]; 99.4% (active) in test [2]; 99.5% (active) in test [3]; 99.3% (active) in test [4]; 99% (active) in test [5]; 99.5% (active) in test [6].

On to `COc1cccc(C=O)c1OC`, for which the growth inhibition in test [1] is 15.8% and 43.1%; in test [2] it was 2.2% and 24.1%; in test [3], 4.2% and 20.9%; in test [4], 27.1% and -7.95%; in test [5], 3.5% and 12.7%; in test [6], 47% and 37.1%.

For the compound `CC(=O)[O-].Cn1ccnc1CNCc1nccn1C.[Cu+2].[O-][Cl+3]([O-])([O-])[O-]`, the growth inhibition in test [1] was 18.9%; in test [2] it was 3.2%; in test [3], 3.3%; in test [4], 18.6%; in test [5] it was -1.4%; in test [6], 5.25%.

Consider `CCOP(=O)(NC12CC3CC(CC(C3)C1)C2)OCC`, for which the growth inhibition was -1.5% in test [1]; 8.2% in test [2]; -7.5% in test [3]; 5.25% in test [4]; 19.6% in test [5]; -18.2% in test [6].

As to `CCC[CH2][Sn]([CH2]CCC)([CH2]CCC)[CH2]CC[N+](C)(CCO)CCO.CS(=O)(=O)[O-]`, the growth inhibition in test [1] is 99.4% (active); in test [2], 99.2% (active); in test [3], 99.7% (active); in test [4] it was 99.3% (active); in test [5], 99.5% (active); in test [6], 99.2% (active).

For the compound `O=C(O)c1cccc(P(=O)(O)O)c1`, the growth inhibition is 14.3% and 9.3% in test [1]; -19.3% and -12.9% in test [2]; -5.25% and 17.4% in test [3]; 2.35% and 28.6% in test [4]; -4% and -10.6% in test [5]; 2.55% and -0.35% in test [6].

For `CC12OC1(C)C1C(=O)OCC1C2=O` (centres undefined), the growth inhibition in test [1] was 3.4%; in test [2] it was 3.6%; in test [3], -3.45%; in test [4], 3.95%; in test [5], 3%; in test [6] it was -0.95%.

`CC(=O)OC1CCC2(C)C(=CCC3C2CCC2(C)C(Oc4ccccc4)CCC32)C1` (centres undefined): the growth inhibition in test [1] was -42.7%; in test [2], -28.4%; in test [3] it was -33.6%; in test [4] it was 3.55%; in test [5] it was -28.4%; in test [6], -46.1%.

Take `CC(C)CCCCCc1ccc(OCCOc2ccc(C(=O)Nc3ccc(S(=O)(=O)F)cc3[N+](=O)[O-])cc2)cc1`: the growth inhibition was 42.1% in test [1]; -8.75% in test [2]; 26.2% in test [3]; -11.7% in test [4]; 0.5% in test [5]; 9.85% in test [6].

For the compound `COc1cc(C2c3cc4c(cc3OC(NNS(=O)(=O)c3ccc(C)cc3)C2C)OCO4)cc(OC)c1O` (centres undefined), the growth inhibition was -3.5% in test [1]; -7.8% in test [2]; -15.8% in test [3]; 0.15% in test [4]; -12.5% in test [5]; 1.6% in test [6].
